# Compounds with a hit are over-represented: about 7.4% of the library has one in this group of screens.
# Rab9 promoter act – Rab9 promoter activation; Huh7 Rab9 promoter-luciferase reporter, luminescence, 24 h; AID 485297; Potency, µM (top dose mostly 9.22 µM), for the others: top-dose activation, negative = inhibition, hits mostly activators; hit rate 2.8% among 320,000; note: % of control where 0% means no effect; nearly all actives have a fitted effect of over 60% in size
#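 Stable Rab9-luc Huh7, 1500 cells/well, 2 h settle; cmpd in DMSO, 24 h, 37 °C/5% CO2; luciferase reagent 10 min RT; luminescence.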
# NPC1 prom act – NPC1 promoter activation. Huh7 NPC1 promoter luciferase reporter, 24 h. Potency, µM (top dose mostly 9.22 µM), inactives show top-dose activation, most hits filed as activators. hit rate 2.4% among 320,000; note: % of control where 0% means no effect; nearly all actives have a fitted effect of over 60% in size
#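 Stable NPC1-promoter luciferase Huh7 line; cpd (DMSO) 24 h, 37 °C, 5% CO2; Amplite luciferase reagent 10 min RT; luminescence readout. qHTS format.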
# SMN2 splice up – increases expression of the SMN2 splice variant | HEK293 SMN2-luciferase splicing reporter, luminescence, 30-36 h | Potency, µM (series often up to 46.1 µM), inactives show at the top dose activity change, positive = activation, most hits filed as activators | hit rate 2.8% among 210,000 | AID 1458; note: % of control where 0% means no effect; nearly all actives have a fitted effect of over 55% in size
#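 HEK293 cells carry an SMN2 minigene-luciferase reporter in which exon 7 inclusion puts luciferase in frame. Cells were seeded at 2000 cells/well, attached for 10-12 hours, then exposed to compounds for 30-36 hours at 37C before ONE-Glo luminescence.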
# ELG1 genotoxic – induces genotoxicity in HEK293T cells with luciferase-tagged ELG1 | HEK293T ELG1-luciferase reporter, luminescence, 16 h | Potency, µM (top dose mostly 46 µM), without a hit: top-dose activity change, positive = activation, usual class: activators | hit rate 1.3% among 330,000; note: % of control where 0% means no effect; nearly all actives have a fitted effect of over 60% in size
#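 Screening used a luciferase reporter fused to human ELG1 in HEK293T cells. Luminescence was read on a CCD plate imager after 16 hr exposure and 30 min ONE-Glo incubation.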
# FLuc modulator – inhibits or activates purified firefly luciferase, miR-21 counter-screen; P08659; purified FLuc, Km substrates, luminescence inhibition; Potency, µM (series often up to 57.5 µM), for the others: at the top dose activity change, negative = inhibition, most hits filed as inhibitors; hit rate 6.9% among 360,000; AID 588342;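 note: plate controls were vehicle for no effect and reference inhibitor for full effect; nearly all actives have a fitted effect of over 55% in size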
# Target sequence (P08659 whole entry, looked up): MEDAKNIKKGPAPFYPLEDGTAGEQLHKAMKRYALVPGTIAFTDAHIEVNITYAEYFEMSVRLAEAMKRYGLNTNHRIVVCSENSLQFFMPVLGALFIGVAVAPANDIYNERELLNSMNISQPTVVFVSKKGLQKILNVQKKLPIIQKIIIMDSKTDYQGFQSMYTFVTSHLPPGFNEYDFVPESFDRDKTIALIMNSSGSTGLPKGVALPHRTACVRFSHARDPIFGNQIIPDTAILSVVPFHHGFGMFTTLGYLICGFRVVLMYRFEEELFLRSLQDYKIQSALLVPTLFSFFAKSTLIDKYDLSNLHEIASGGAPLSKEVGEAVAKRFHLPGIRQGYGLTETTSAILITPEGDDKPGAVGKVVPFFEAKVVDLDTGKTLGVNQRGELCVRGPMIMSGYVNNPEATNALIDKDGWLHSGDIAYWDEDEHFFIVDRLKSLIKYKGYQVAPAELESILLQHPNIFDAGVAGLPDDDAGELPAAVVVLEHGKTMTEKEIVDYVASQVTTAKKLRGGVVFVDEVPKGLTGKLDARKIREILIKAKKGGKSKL
#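 Purified P. pyralis luciferase, 10 nM final, with Km-level 10 uM D-luciferin and 10 uM ATP in 50 mM Tris acetate pH 7.5, 10 mM Mg acetate, 0.01% Tween-20, 0.05% BSA; 6-point qHTS titration about 60 µM downward; luminescence read.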
# An asterisk follows results filed as active; ? = inconclusive; nt = no result shown; [ ] = remark or other dose. Calls come from the whole dose curve; as a rule, active = well fitted curve in the direction sought with a large enough effect; inconclusive = small, poorly fitted or top-dose-only effect, or another doubt; inactive = no such curve, though single readings can be large; an effect the other way counts as inactive or inconclusive. Potency is the fitted concentration of half-maximal effect.
SMILES,Rab9 promoter act,NPC1 prom act,SMN2 splice up,ELG1 genotoxic,FLuc modulator
N#C/C(=N\Nc1ccc(F)cc1)C(=N)N1CCCCCC1,0.89µM*,0.45µM*,4µM*,?,2.7µM*
CC(=O)c1sc(NC(=O)c2ccco2)nc1-c1ccccc1,?,?,28%,15µM*,11µM*
CC(C)NC(=O)N(C)C[C@H]1Oc2ccc(NC(=O)Cc3ccccc3)cc2C(=O)N([C@H](C)CO)C[C@@H]1C,nt,nt,nt,3%,nt
CC(C)CNC(=O)c1cccc(NC(=O)c2ccc(Cl)c([N+](=O)[O-])c2)c1,0%,-3%,-6%,-3%,-8%
COc1ccc(C2c3c(-c4ccccc4)n[nH]c3C(=O)N2c2ccc(C(=O)O)cc2)c(OC)c1 (centres undefined),nt,nt,2%,nt,?
Cc1ccccc1CSc1nnc(-c2ccncc2)o1,17%,9%,16%,12%,?
CCOCCCNC(=O)/C(C#N)=C/c1ccccc1F,0%,0%,5%,4%,-8%
O=C(Nc1ccccc1Cl)c1cc(=O)c2ccccc2o1,?,3.5µM*,nt,?,15µM*
Cn1nc(C(=O)Nc2nc3ccc(S(C)(=O)=O)cc3s2)ccc1=O,-1%,0%,-2%,11%,11µM*
COc1ccc(-c2cc(=Nc3ccc(C(=O)O)cc3)c3cc(C)ccc3o2)cc1,?,?,18µM*,?,9.5µM*
Cc1ccc(C(=O)Nc2ccccc2C(=O)N2CCOCC2)cc1[N+](=O)[O-],10%,0%,10%,-1%,?
COc1ccccc1CC(=O)Nc1ccc2nc(Nc3cccc(Cl)c3)cc(C)c2c1,nt,nt,nt,nt,-1%
O=C(COc1ccc(F)cc1)NCC(c1ccc(Cl)cc1)N1CCCCC1 (centres undefined),nt,nt,nt,nt,-8%
Cc1ccc(C(=O)NCCc2csc(-c3cccc(F)c3)n2)cc1C,nt,nt,nt,nt,19µM*
COc1cccc(/C=N/NC(=O)c2nc(-c3ccccc3)cc(-c3ccccc3)n2)c1,3%,-2%,-18%,-9%,2.4µM*
CCCCCNC(=O)c1ccc2c(c1)ncn2-c1cccc(C)c1,nt,nt,nt,nt,-11%
O=C(O)Cc1ccc2ocnc2c1,-5%,-2%,4%,4%,6%
COc1ccc(C2(NC(C)=O)CCN(Cc3cccnc3)CC2)cc1,0%,5%,nt,0%,-1%
O=C(CCCCl)Oc1ccc2cc(-c3ccc4ccccc4n3)c(=O)oc2c1,?,?,13µM*,?,?
O=C(/C=C/c1ccc(O)cc1)c1ccc(O)cc1O,10%[46.1 µM],17%[46.1 µM],20%,?,11µM*
CC1=C(c2ccccc2)C(=S)NC(C)(C)C1,-2%,2%,nt,-4%,3%
Nc1nc(N2CCN(C(=O)c3ccco3)CC2)nc2ccc(Br)cc12,1.1µM*,2µM*,7.9µM*,?,9.5µM*
CCOC(=O)c1c(-c2ccc(C)o2)csc1NC(=O)COC(=O)c1ccc(NC(N)=O)cc1,-4%,1%,17%,3%,-9%
O=C(N/N=C/c1ccc(F)cc1)c1cc[n+]([O-])cc1,0%,-2%,nt,4%,0%
Cc1cc2nc(-c3ccc(SCC(=O)Nc4ccc(S(=O)(=O)NC5CC5)cc4)nc3)[nH]c2cc1C,1.4µM*,2.8µM*,3.5µM*,?,0.11µM*
SMILES,Rab9 promoter act,NPC1 prom act,SMN2 splice up,ELG1 genotoxic,FLuc modulator
COc1ccc(Cl)cc1NC(=S)N1CC(C)OC(C)C1 (centres undefined),0%,-2%,nt,-2%,1%
CC(Sc1nc(N)cc(=O)[nH]1)C(=O)N1CCOCC1 (centres undefined),0%,-1%,nt,1%,-1%
Cn1cccc1C1CCCN1CC(=O)Nc1ccc(F)c(F)c1F (centres undefined),nt,nt,nt,1%,nt
COc1cccc(N/C=C/c2onc(C)c2[N+](=O)[O-])c1,2.5µM*,?,?,?,-3%
Cc1cccc(-c2[nH]c(C(C)(C)C)nc2-c2ccc3nccnc3c2)n1,-22%[46.1 µM],-11%[46.1 µM],nt,nt,nt
Nc1ccc(-c2cc3ccccc3oc2=O)cc1,-11%,-20%,nt,4%,21µM*
CCOc1ccc(CCNC(=O)CCn2c(=O)c3cccn3c3cccnc32)cc1,nt,nt,nt,nt,-2%
COc1ccc(NCc2nc3ccccc3n2CCOc2ccc(C)cc2)cc1,14%,16%,-23%,?,?
COc1ccc(NC(=O)Nc2ncccc2C)cc1,?,?,11µM*,?,11µM*
O=C(COc1ccc(Cl)cc1)c1ccc(O)cc1O,?,30%,nt,?,8.5µM*
Nc1nnc(-c2ccc(Cl)c(Cl)c2)s1,14%,2%,3%,1%,?
COc1ccc(N2CCN(C(=O)CSc3nc4nc(C)cc(C)n4n3)CC2)cc1,2%,-1%,nt,1%,-1%
CCOC(=O)Nc1ccc(NC(=O)c2ccccc2F)cc1,3.5µM*,?,?,?,?
Cc1ccc(C(=O)Nc2ccc(C(F)(F)F)n(C)c2=O)cc1,3.2µM*,18%,22µM*,?,4.3µM*
COc1ccc(S(N)(=O)=O)cc1C(=O)OCC(=O)N1CCCC(C)C1 (centres undefined),nt,nt,nt,3%,nt
O=S1(=O)CCC(NC(=S)SCCOc2ccccc2)C1 (centres undefined),-12%,-12%,nt,-6%,?
Cc1ccc(NC(=O)CCNCc2ccco2)cc1S(=O)(=O)N(C)C,-6%,-1%,17%,-3%,-1%
CCCN(CC(=O)Nc1ccccc1C)C(=O)c1ccc2ccccc2n1,3%,-6%,nt,0%,2%
CN(C)c1ccc(C(C(=O)NCc2ccccc2)N(Cc2cccnc2)C(=O)c2snc(C(N)=O)c2N)cc1 (centres undefined),-1%,-2%,nt,-5%,-1%
O=C1/C(=C\c2ccc([N+](=O)[O-])cc2)CCc2ccccc21,24%,21%,?,7.3µM*,0.095µM*
CN(C)CCNC(=O)C(C(=O)c1ccc(F)cc1)n1ccccc1=O (centres undefined),0%,-1%,1%,2%,-9%
O=[N+]([O-])c1ccc(Oc2ccc(Oc3ccc(C(F)(F)F)cn3)cc2)nc1,-10%,-3%,nt,-5%,-3%
Cc1ccc(-c2nc3ccc(Cl)cn3c2Nc2ccc3c(c2)OCCO3)s1,nt,nt,5µM*,nt,?
CC(C)(C)c1ccc(C(=O)NCc2nnc(SCC(=O)NCc3ccco3)o2)cc1,2%,3%,nt,7%,19µM*
CCOc1ccccc1NC(=O)CN1C(=O)C2(SCC(=O)N2c2ccc(C)cc2)c2ccccc21 (centres undefined),nt,nt,nt,nt,-7%
Cc1ccc(NC(=O)c2cccc3ccccc23)cc1,?,?,nt,18%,15µM*
N/C(=N\OC(=O)CC1CCCCC1)c1cccc([N+](=O)[O-])c1,-4%,-1%,-27%,2%,6µM*
O=C(Nc1cccnc1)c1cc2c(ccc3ccccc32)o1,nt,nt,11µM*,nt,0.95µM*
CNC(=O)c1c(NC(=O)/C=C/c2ccccc2Cl)sc2c1CCC2,nt,nt,nt,nt,9.5µM*
Cc1cccc(C(=O)Nc2nnc(SCC(=O)Nc3ccc4c(c3)oc3ccccc34)s2)c1,11%,13%,28%,13%,?

# Screening results (PubChem BioAssay)
